According to PubChem BioAssay (NCATS):
Records with an inconclusive call do not appear. Calls of active or inactive are those of the source. The call rests on the fitted dose curve; in most records, active means well fitted cell-killing curve with a large enough effect; inconclusive means small, poorly fitted or top-dose-only effect, or effect the other way; inactive means flat fitted curve, though single readings scatter.

Each compound was assayed on Hek293T (assay: Primary qHTS to identify gynecologic anti-cancer compounds using libraries of approved drugs and bioactive compounds (AID 1345084; further: nearly all actives have a fitted effect of over 55% in size)). Details: Gynecologic cancer cell panel viability, ATPlite luminescence, 48 h, control line for the selectivity index; series mostly up to 57.5 µM; activity change, negative = cytotoxicity: at the top concentration.
How it was run: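 Cell viability after 48 h drug treatment, ATPlite luminescence readout; five doses.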
On the % scale 0 is the no-effect control and ±100 the full control effect.

| SMILES | activity change, negative = cytotoxicity | Potency |
| --- | --- | --- |
| CC1(C)CC[C@]2(C(=O)O[C@@H]3O[C@H](CO)[C@@H](O)[C@H](O)[C@H]3O)CC[C@]3(C)C(=CCC4[C@@]5(C)C[C@@H](O)[C@H](O)C(CO)(CO)C5CC[C@]43C)C2[C@@H]1O (stereo partly drawn) | 4.79% [at 25.3 µM] (inactive) |  |
| CO[C@@]12CC3[C@@H]([C@@H](O)[C@@H](OC(C)=O)C4[C@](C)(COC(C)=O)CCC[C@]34C)[C@@H](C)C1=CC(=O)O2 (stereo partly drawn) | -2.06% [at 25.3 µM] (inactive) |  |
| C[C@]12C=CC(=O)C=C1CC[C@@H]1[C@@H]2[C@@H](O)C[C@@]2(C)[C@H]1CC[C@]2(O)C(=O)COC(=O)CCC(=O)O | -8.08% (inactive) |  |
| CC1CCC2C(C)(C)C(O)CCC2(C)C12Cc1c(O)cc3c(c1O2)C(N)=NC3 (stereo not drawn) | 11.4% [at 38.5 µM] (inactive) |  |
| CC12CC34C=CC(=O)C(C)(CCC(=O)O)C3C(CC1C4)O2 (stereo not drawn) | 10.3% (inactive) |  |
| O=C(O)C[C@H]1CCC(=O)[C@@H]1C/C=C\CCOC1OC(CO)C(O)C(O)C1O (stereo partly drawn) | 0.349% [at 38.5 µM] (inactive) |  |
| COc1cc(/C=C/CO)ccc1O[C@@H]1O[C@H](CO)[C@@H](O)[C@H](O)[C@H]1O | 0.672% [at 38.5 µM] (inactive) |  |
| COc1ccc([C@H]2Cc3cccc(O)c3C(=O)O2)cc1 | 1.3% (inactive) |  |
| CC(=O)OC(C)OC(=O)C(C)c1ccc(-c2ccccc2)c(F)c1 (stereo not drawn) | -3.65% (inactive) |  |
| CC1OC(O[C@H]2[C@@H](O)C[C@@]3(C)C([C@H](O)C[C@]4(C)C3CC=C3C5CC(C)(C)CC[C@]5(C(=O)OC5OC(CO)C(O)C(O)C5OC5OCC(OC6OCC(OC7OCC(O)C(O)C7O)C(O)C6O)C(OC6OCC(O)(CO)C6O)C5O)CC[C@]34C)[C@]2(C)CO)C(O)C(O)C1O (stereo partly drawn) | -2% [at 6.55 µM] (inactive) |  |
| C/C=C/C1=CC2=CC(=O)C(C)(O)C(OC(=O)c3c(C)cc(O)cc3O)C2CO1 (stereo not drawn) | 9.29% [at 38.5 µM] (inactive) |  |
| c1ccc(C(OC2CCN(CCCc3nn[nH]n3)CC2)c2ccccc2)cc1 | 2.39% (inactive) |  |
| N[C@H]1C[C@H]1c1ccc(-c2cccc(O)c2)cc1 |  | inactive |
| NCCOCCOCCNC(=O)Cc1ccc(Nc2nc(NCc3ccc(F)cc3)nc(NCC3CCCCC3)n2)cc1 | 11.2% (inactive) |  |
| COc1cc(-c2cccc(O)c2)cc2c1OCO2 | -2.33% (inactive) |  |
| CCC[C@@H]1C[C@@H](C(=O)N[C@@H]([C@H]2O[C@H](SC)[C@H](OP(=O)(O)O)[C@@H](O)[C@H]2O)[C@H](C)Cl)N(C)C1 | 5.82% [at 25.3 µM] (inactive) |  |
| CCCC(N[C@@H](C)C(=O)N1[C@H](C(=O)O)C[C@@H]2CCCC[C@@H]21)C(=O)OCC (stereo partly drawn) | -3.4% (inactive) |  |
| C=CC(C)(C)C12CC3C(=O)NC(Cc4cnc[nH]4)C(=O)N3C1Nc1ccccc12 (stereo not drawn) | 2.31% [at 38.5 µM] (inactive) |  |
| CC1OC(OC2C(C)OC(OC3C(OC(=O)/C=C/c4ccc(O)cc4)C(CO)OC(OC4(COC(=O)/C=C/c5ccc(O)cc5)OC(CO)C(O)C4O)C3OC3OCC(O)(CO)C3O)C(O)C2O)C(O)C(O)C1O (stereo not drawn) | 0.502% [at 11.6 µM] (inactive) |  |

| SMILES | activity change, negative = cytotoxicity | Potency |
| --- | --- | --- |
| CC1CCC2(C(=O)OC3OC(COC4OC(CO)C(O)C(O)C4O)C(O)C(O)C3O)CCC3(C)C(=CCC4C5(C)CCC(O)C(C)(C(=O)O)C5CCC43C)C2C1(C)O (stereo not drawn) | 2.24% [at 11.6 µM] (inactive) |  |
| CN1Cc2c(N)cccc2C(c2ccccc2)C1 (stereo not drawn) | -4.66% (inactive) |  |
| CC(C)=CC/C=C(/C)[C@H]1CC[C@]2(C)[C@@H]1[C@H](O)CC1[C@@]3(C)CC[C@H](O)C(C)(C)[C@@H]3[C@@H](O[C@@H]3O[C@H](CO)[C@@H](O)[C@H](O)[C@H]3O[C@@H]3O[C@@H](C)[C@H](O)[C@@H](O)[C@H]3O)C[C@]12C (stereo partly drawn) | 0.417% [at 25.3 µM] (inactive) |  |
| COc1cc(C2c3cc(O)c(OC)cc3CC(CO)C2CO)ccc1O (stereo not drawn) | 9.59% [at 38.5 µM] (inactive) |  |
| CC/C=C\C[C@H]1C(=O)C=C[C@@H]1CCCCCCCC(=O)O | 0.859% (inactive) |  |
| CC1=CCC2C(C)(CO)CCCC2(CO)C1CO (stereo not drawn) | 1.78% (inactive) |  |
| C[C@@H]1O[C@@H](O[C@@H]2[C@@H](O)[C@@H](O)[C@H](O[C@@H]3[C@@H](O)[C@@H](O[C@]4(CO)O[C@H](CO)[C@@H](O)[C@@H]4OC(=O)/C=C/c4ccc(O)cc4)O[C@H](CO)[C@H]3OC(=O)/C=C/c3ccc(O)cc3)O[C@H]2C)[C@H](O)[C@H](O)[C@H]1O | 1.13% [at 11.6 µM] (inactive) |  |
| CC(=O)OCC(=O)O[C@@H]1[C@H]2[C@@H](OC(=O)c3ccccc3)[C@@H](C)C[C@]2(O)[C@H](OC(C)=O)C2(C)[C@H]3CC(C)(C)C(=O)[C@@H]3CC1(OC(C)=O)[C@@H]2OC(C)=O (stereo partly drawn) | 0.0593% [at 25.3 µM] (inactive) |  |
| O=S(=O)(NC1CCNCC1)c1cc(S(=O)(=O)c2ccccc2)ccc1C(F)(F)F | 0.546% (inactive) |  |
| COCC(=O)N1CCc2cc(-c3csc(NC(=O)c4cc(OC)cc(OC)c4)n3)ccc21 | 11.2% (inactive) |  |
| CC1(C)OC(=O)C(OCC2CC2)=C1c1ccc(S(C)(=O)=O)cc1 | 4.38% (inactive) |  |
| C[C@]12CCC[C@](C)(C(=O)O)C1CCC13C=C(CO)C(CCC12)C3 (stereo partly drawn) | 7.72% [at 38.5 µM] (inactive) |  |
| Cc1coc2c1CC1OC1(C)CCC1OC1(C)C2 (stereo not drawn) | -0.912% (inactive) |  |
| C/C=C1\[C@H](O[C@@H]2O[C@H](CO)[C@@H](O)[C@H](O)[C@H]2O)OC=C(C(=O)OC)[C@H]1CC(=O)OC | -0.74% [at 25.3 µM] (inactive) |  |
| C=CCc1ccc(O[C@@H]2O[C@H](CO[C@@H]3O[C@H](CO)[C@@H](O)[C@H](O)[C@H]3O)[C@@H](O)[C@H](O)[C@H]2O)c(O)c1 | -11.2% [at 25.3 µM] (inactive) |  |
| C=C1CCC2C(C)(C(=O)O)CC(O)CC2(C)C1CC/C(C)=C/C(=O)O (stereo not drawn) | 6.73% [at 38.5 µM] (inactive) |  |
| O=C(NC[C@H](O)CN1CCc2ccccc2C1)c1cc(NC2COC2)ncn1 | 0.961% (inactive) |  |
| Nc1ncnc2c1ncn2[C@H]1CCCO1 | 4% (inactive) |  |
| CC1(C)CCCC2(C)C3=C(C(=O)OC3O)C(O)CC12 (stereo not drawn) | 8.21% (inactive) |  |
